Measured values from the supplement of paper PMC11732987, “Enantioselective OTUD7B fragment discovery through chemoproteomics screening and high-throughput optimisation” (Communications Chemistry, 2025).

Tests used:
Assay in all cases: log2 ratio of Biotin-Ahx-Ub-VS probe labelling (fragment/DMSO); higher = less target engagement (more negative = stronger competition), active = hit call of the paper (q ≤ 0.05, log2 ratio ≤ -1)
Settings in all cases: compound concentration: 200 uM; treatment time: 3 h
ALG13 = molecular target: T1, ALG13 (UniProt Q9NP73)
T1 sequence (whole entry): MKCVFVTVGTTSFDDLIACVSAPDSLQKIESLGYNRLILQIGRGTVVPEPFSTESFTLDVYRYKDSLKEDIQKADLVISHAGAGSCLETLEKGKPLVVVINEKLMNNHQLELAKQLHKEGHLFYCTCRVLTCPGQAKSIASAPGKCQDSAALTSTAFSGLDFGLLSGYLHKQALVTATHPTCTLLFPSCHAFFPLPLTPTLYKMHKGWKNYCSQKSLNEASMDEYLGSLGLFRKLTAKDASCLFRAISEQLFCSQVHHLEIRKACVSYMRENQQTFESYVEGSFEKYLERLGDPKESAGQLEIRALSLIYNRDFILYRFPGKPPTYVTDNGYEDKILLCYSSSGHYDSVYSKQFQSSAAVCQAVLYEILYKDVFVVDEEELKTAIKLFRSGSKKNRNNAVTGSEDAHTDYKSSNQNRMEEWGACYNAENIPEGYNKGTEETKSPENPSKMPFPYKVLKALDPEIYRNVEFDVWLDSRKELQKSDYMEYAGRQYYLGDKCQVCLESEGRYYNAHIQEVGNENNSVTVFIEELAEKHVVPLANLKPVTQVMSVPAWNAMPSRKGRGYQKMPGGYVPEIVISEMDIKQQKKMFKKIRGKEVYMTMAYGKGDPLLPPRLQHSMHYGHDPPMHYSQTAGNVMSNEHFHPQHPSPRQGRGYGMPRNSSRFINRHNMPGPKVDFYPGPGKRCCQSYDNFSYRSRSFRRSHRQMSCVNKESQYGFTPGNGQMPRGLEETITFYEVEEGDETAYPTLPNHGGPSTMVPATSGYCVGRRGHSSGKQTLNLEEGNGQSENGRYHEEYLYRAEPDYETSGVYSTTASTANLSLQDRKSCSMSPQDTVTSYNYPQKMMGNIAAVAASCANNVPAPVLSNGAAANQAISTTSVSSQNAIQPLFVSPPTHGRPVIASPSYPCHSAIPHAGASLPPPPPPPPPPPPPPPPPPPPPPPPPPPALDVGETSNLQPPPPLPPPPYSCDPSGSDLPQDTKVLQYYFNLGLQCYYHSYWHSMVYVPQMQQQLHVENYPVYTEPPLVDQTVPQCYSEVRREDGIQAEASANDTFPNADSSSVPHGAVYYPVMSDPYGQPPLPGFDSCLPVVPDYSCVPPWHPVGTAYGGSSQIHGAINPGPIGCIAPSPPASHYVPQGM
Method in brief: (§1)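 Fragment (200 µM) or vehicle was incubated for 3 h with triplicate HEK293T lysate samples of 495 µg, which were then treated with Biotin-Ahx-Ub-VS at 0.5 µM final for 1 h. Labelled DUBs were enriched on NeutrAvidin, digested with LysC and trypsin, and analysed by diaPASEF LC-MS/MS. Values are average log2 fragment/vehicle ratios from an unpaired t-test on global-median-normalised Spectronaut label-free quantities, using proteins with ≥2 unique peptides.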

ATXN3 = ATXN3 (UniProt P54252)
ATXN3, sequence (P54252 whole entry): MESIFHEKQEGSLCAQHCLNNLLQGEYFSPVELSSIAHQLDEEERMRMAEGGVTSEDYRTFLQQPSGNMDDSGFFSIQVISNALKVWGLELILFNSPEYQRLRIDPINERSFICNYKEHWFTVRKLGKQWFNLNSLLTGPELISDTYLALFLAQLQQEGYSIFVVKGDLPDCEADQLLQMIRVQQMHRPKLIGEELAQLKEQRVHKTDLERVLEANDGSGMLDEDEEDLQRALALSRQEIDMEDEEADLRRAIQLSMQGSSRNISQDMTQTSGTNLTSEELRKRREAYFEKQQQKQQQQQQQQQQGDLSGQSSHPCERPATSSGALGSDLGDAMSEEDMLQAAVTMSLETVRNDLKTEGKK
Method in brief: as §1

BAP1 = molecular target: T2, BAP1 (UniProt Q92560)
T2 sequence (whole entry): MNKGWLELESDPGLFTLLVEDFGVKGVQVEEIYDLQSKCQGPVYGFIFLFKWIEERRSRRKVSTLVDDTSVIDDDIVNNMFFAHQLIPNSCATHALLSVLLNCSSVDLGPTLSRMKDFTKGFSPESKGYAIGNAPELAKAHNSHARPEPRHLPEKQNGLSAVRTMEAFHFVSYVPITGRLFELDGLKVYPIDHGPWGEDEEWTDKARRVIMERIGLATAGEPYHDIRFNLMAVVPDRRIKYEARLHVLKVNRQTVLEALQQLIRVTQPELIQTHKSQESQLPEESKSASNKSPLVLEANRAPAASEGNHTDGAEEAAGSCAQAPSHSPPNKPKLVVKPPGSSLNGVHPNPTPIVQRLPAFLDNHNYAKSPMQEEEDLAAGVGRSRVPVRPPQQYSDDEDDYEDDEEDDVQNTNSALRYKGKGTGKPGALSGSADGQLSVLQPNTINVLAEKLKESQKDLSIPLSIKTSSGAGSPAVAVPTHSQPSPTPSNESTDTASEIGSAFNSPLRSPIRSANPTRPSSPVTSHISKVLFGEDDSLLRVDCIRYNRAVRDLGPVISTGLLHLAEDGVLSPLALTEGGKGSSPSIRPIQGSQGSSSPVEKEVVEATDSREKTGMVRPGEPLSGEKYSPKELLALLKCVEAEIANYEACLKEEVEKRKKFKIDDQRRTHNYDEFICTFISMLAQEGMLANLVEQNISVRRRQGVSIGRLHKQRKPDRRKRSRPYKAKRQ
Method in brief: as §1

EIF3F = EIF3F (UniProt O00303)
EIF3F, sequence (O00303 whole entry): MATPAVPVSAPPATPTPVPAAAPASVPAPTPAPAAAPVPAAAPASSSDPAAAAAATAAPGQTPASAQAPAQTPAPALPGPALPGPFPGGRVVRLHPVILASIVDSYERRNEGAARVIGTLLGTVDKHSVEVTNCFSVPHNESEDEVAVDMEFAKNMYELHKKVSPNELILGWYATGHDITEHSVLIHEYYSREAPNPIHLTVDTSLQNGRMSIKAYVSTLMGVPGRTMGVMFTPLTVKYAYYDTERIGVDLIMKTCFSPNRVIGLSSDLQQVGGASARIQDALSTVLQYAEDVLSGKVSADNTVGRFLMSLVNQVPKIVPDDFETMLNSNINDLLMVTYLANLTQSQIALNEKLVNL
Method in brief: as §1

EIF3H = EIF3H (UniProt O15372)
EIF3H, sequence (O15372 whole entry): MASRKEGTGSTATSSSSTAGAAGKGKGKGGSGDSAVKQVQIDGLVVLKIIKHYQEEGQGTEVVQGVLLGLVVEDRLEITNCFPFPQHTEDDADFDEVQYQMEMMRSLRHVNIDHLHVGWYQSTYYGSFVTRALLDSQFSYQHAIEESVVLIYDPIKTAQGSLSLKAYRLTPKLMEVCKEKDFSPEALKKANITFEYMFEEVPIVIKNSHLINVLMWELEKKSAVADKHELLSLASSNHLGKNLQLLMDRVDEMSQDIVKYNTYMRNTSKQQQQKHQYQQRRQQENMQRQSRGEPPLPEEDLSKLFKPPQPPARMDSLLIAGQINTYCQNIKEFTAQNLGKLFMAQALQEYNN
Method in brief: as §1

FAM105A = molecular target: T3, FAM105A (UniProt Q9NUU6)
T3 sequence (whole entry): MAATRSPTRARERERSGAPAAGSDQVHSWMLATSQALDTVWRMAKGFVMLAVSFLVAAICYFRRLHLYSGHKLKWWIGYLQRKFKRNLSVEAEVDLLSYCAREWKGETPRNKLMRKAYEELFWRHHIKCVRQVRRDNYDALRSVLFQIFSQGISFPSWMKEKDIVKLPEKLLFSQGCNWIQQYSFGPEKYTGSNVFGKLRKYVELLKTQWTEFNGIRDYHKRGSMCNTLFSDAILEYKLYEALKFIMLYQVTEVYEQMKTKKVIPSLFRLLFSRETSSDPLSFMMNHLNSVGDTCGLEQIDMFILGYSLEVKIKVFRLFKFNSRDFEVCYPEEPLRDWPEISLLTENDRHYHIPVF
Method in brief: as §1

OTUB1 = OTUB1 (UniProt Q96FW1)
OTUB1, sequence (Q96FW1 whole entry): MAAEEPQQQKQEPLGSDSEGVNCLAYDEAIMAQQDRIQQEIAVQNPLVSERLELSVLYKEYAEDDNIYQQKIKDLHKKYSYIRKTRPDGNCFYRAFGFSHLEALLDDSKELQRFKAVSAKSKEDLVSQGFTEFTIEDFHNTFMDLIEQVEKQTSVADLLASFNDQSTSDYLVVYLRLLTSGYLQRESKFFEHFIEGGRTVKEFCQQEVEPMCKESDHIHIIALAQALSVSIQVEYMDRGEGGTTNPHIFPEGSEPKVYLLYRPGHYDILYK
Method in brief: as §1

OTUD4 = molecular target: T4, OTUD4 (UniProt Q01804)
T4 sequence (whole entry): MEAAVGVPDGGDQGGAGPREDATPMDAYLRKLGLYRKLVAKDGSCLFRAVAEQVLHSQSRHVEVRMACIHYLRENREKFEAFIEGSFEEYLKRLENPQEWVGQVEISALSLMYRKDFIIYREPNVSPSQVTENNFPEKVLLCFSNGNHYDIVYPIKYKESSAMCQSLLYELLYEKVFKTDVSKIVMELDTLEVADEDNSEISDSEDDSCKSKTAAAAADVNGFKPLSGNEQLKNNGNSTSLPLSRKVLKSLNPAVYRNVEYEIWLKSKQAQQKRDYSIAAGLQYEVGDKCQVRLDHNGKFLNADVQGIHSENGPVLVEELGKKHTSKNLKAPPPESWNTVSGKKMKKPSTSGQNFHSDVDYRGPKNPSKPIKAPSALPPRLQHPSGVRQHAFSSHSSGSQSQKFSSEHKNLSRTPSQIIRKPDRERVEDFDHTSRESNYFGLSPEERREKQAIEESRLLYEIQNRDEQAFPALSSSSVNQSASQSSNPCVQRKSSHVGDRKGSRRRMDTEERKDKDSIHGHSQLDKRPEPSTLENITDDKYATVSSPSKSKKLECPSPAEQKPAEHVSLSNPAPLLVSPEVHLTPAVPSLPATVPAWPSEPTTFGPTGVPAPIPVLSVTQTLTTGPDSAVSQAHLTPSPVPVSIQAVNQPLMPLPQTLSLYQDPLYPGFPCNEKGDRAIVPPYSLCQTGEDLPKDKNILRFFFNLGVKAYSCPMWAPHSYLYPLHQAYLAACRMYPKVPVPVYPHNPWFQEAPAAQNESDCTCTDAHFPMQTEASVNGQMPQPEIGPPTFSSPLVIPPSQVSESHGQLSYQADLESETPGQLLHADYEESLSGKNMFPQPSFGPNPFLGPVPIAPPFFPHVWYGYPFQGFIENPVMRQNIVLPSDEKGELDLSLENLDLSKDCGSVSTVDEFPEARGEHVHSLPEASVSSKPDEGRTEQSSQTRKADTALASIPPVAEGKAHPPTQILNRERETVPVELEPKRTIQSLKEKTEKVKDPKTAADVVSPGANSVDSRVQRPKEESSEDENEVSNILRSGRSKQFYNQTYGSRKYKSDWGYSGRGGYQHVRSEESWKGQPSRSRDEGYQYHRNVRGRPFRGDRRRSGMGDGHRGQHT
Method in brief: as §1

OTUD5 = molecular target: T5, OTUD5 (UniProt Q96G74)
T5 sequence (whole entry): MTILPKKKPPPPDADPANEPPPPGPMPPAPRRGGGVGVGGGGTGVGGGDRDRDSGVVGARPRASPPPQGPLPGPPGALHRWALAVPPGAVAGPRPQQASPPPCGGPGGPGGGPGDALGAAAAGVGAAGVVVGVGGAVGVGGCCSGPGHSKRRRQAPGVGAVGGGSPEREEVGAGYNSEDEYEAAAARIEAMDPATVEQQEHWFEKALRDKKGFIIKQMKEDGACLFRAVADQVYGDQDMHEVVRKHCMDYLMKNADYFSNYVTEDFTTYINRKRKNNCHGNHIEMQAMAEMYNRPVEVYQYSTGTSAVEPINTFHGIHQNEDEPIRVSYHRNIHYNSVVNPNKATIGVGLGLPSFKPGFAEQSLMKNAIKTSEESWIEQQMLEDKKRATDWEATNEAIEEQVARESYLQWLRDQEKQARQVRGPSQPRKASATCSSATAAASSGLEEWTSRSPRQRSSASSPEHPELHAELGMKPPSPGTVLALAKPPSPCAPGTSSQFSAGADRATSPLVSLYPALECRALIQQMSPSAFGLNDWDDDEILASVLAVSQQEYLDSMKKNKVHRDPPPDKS
Method in brief: as §1

Measured: log2 ratio of Biotin-Ahx-Ub-VS probe labelling

CC(=O)C1CCCCN1C(=O)CCl (centres undefined)
inactive: ALG13 0.0431 | ATXN3 0.025 | BAP1 -0.0781 | EIF3F -0.0667 | EIF3H 0.304 | FAM105A 0.264 | OTUB1 0.0807 | OTUD4 0.0774 | OTUD5 -0.219
